Measured values reported in PubChem BioAssay.
Several values for one entry are separate records, joined by “and”; a condition that tells them apart may be missing. Equal values may be shown once. Activity calls are given as the source filed them.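 The calls were made as follows, unless noted: active = compounds that lower survival of HCT116 colon cancer cells in the luminescence readout, no numeric limit stated; inactive = the rest.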

Key:
[1] = Wnt pathway potentiators raising nuclear beta-catenin – imaging, WNT3A-conditioned medium, mouse C2C12, NPC library, primary screen (AID 1117326; in the data active = nuclear beta-catenin stimulation mostly above about 4.2%, no sharp cut-off; inactive = mostly below about 10%; also: reference of the scale not given here); conditions: stronger effect = higher value
[2] = stimulators of insulin release from INS-1E, primary screen, cell-based, 5 mM glucose, NPC library (AID 1117329;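 active = compound raises insulin release from rat beta cells at 5 mM glucose, no numeric limit stated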; also: reference of the scale not given here); conditions: rat INS-1E insulin secretion, at 10 µM, stronger effect = higher value
[3] = growth inhibition of GSK3B-pretreated HCT116 cells – cell-based, CellTiter-Glo, 0.2 to 20 µM (AID 1117336;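 active = compounds lowering colon cancer cell viability after pretreatment blocking the GSK3B kinase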); conditions: HCT116 viability after GSK3B inhibitor, at 20 µM, stronger effect = higher value
[4] = inhibition of endothelial tube formation, primary screen, imaging, VEGF stimulated, CD31 staining, tube area, NPC library (AID 1117340;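 active = compound that reduces growth-factor-driven endothelial tube area in a mixed cell culture, no cutoff stated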); conditions: VEGF-stimulated ADSC/ECFC co-culture, at 10 µM, stronger effect = higher value
[5] = GLP1 release stimulators, primary, NCI-H716, NPC library (AID 1117341;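 active = compound raises GLP1 secretion from the human gut endocrine cells, with no numeric limit stated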; also: reference of the scale not given here); conditions: NCI-H716 cells, at 10 µM, stronger effect = higher value
[6] = HCT116 colon cancer cell growth inhibition, primary screen, CellTiter-Glo luminescence, NPC library (AID 1117342); conditions: at 20 µM (top of the series)
[7] = reduced SW480 viability measured with CellTiter-Glo, NPC library, primary (AID 1117343;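 active = compounds that lower viability of the colon cancer cells in the luminescence readout, with no numeric limit stated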); conditions: CellTiter-Glo luminescence; at 20 µM (top of the series)
[8] = NPC library primary testing for decreased DLD-1 cell viability via CellTiter-Glo (AID 1117346;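 active = compounds that lower survival of DLD-1 colon cancer cells in the luminescence readout, no cutoff given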); conditions: DLD-1 viability, CellTiter-Glo luminescence; at 20 µM (top of the series)
[9] = target: 6-phosphogluconate dehydrogenase, decarboxylating (Homo sapiens) (UniProt P52209); assay: inhibition of human phosphogluconate dehydrogenase – biochemical, recombinant enzyme, NADPH absorbance, primary screen (AID 1159550;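 active = at least 20% inhibition of 6-phosphogluconate dehydrogenase activity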); conditions: recombinant 6PGD, NADPH absorbance 341 nm; at 10 µM; stronger effect = higher value
Sequence of 6-phosphogluconate dehydrogenase, decarboxylating (Homo sapiens) (P52209 whole entry, looked up): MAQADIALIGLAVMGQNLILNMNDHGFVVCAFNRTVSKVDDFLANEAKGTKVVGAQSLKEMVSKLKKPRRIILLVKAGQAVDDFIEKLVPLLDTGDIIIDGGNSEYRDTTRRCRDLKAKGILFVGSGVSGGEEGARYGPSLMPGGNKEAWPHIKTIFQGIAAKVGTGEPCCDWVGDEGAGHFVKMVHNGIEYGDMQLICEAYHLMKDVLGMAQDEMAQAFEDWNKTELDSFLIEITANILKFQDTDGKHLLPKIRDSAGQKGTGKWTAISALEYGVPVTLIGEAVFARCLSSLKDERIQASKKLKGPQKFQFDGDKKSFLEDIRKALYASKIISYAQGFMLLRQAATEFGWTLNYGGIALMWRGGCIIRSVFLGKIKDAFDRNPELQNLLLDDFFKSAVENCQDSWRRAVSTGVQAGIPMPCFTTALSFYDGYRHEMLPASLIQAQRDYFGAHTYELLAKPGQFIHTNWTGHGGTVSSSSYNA

[10] = P. berghei load reduction in hepatocytes – cell-based, HepG2, luciferase luminescence, HepG2 viability, primary screen (AID 624349; in the data active = parasite load remaining mostly below about 12%, no sharp cut-off; inactive = mostly above about 10%;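 also: 100% = mean of DMSO negative control wells on the same plate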); conditions: P. berghei liver stage in HepG2, luciferase luminescence, concentration not given here; parasite load remaining: stronger effect = lower value; viability: measured here: HepG2 viability without parasites

Row | SMILES | nuclear beta-catenin stimulation ([1]; at 10 µM) | nuclear beta-catenin stimulation ([1]; stimulation, at 2 µM) | insulin secretion stimulation [2] | viability decrease [3] | tube area decrease [4] | GLP1 secretion stimulation [5] | inhibition of viability [6] | viability decrease (inhibition) [7] | viability decrease (inhibition) [8] | inhibition [9] | parasite load remaining [10] | viability [10]
1 | COc1cc(NS(=O)(=O)c2ccc(N)cc2)nc(OC)n1 | 0.5% (inactive) | 0.4% | 1.8% (inactive) | -7.9% (inactive) | 0.8% (inactive) | 1.9% (inactive) | -0.4% (inactive) | 8.4% (inactive) | 0.7% (inactive) | -12.2% (inactive) | – | –
2 | Cc1cccc(N(C)C(=S)Oc2ccc3ccccc3c2)c1 | -0.1% (inactive) | 1.3% | 0.4% (inactive) | 50% (active) | -39% (inactive) | -2.7% (inactive) | 58.6% (active) | 35.1% (inactive) | 56.8% (active) | 6.26% (inactive) | – | –
3 | Cc1ccc(S(=O)(=O)NC(=O)NN2CC3CCCC3C2)cc1 (stereo not given) | 0.7% (inactive) | 1.2% | 42.6% (active) | -5.85% (inactive) | -26.1% (inactive) | 0.8% (inactive) | -22.6% (inactive) | 22.3% (inactive) | -0.5% (inactive) | 2.59% (inactive) | – | –
4 | CC(=O)Oc1ccc(C(c2ccc(OC(C)=O)cc2)c2ccccn2)cc1 | -0.9% (inactive) | -2.7% | 2.65% (inactive) | 41.4% (inactive) | 15.6% (inactive) | 5.8% (inactive) | 67.8% (active) | -6% (inactive) | 53.5% (active) | 4.53% (inactive) | – | –
5 | O=C1OCCN1/N=C/c1ccc([N+](=O)[O-])o1 | 1.7% (inactive) | -0.6% | -3% (inactive) | 24.6% (inactive) | -8.5% (inactive) | 5.7% (inactive) | 12.3% (inactive) | 74.9% (active) | 25.6% (inactive) | 12.5% (inactive) | – | –
6 | C[C@]12CCC(=O)C=C1CC[C@@H]1[C@@H]2[C@@H](O)C[C@@]2(C)[C@H]1CC[C@]2(O)C(=O)COP(=O)(O)O | -0.6% (inactive) | -0.1% | 1.8% (inactive) | -2.5% (inactive) | -8.4% (inactive) | -1% (inactive) | -7.2% (inactive) | -5.9% (active) | -10.7% (inactive) | 7.31% (inactive) | – | –
7 | CCN(CC)CCOC(=O)C(Cc1cccc2ccccc12)CC1CCCO1 (stereo not given) | 0.6% (inactive) | 0.5% | 7.9% (inactive) | -120% (inactive) | -1.6% (inactive) | 8.3% (active) | 26.1% (inactive) | 37.7% (inactive) | 2.6% (inactive) | -4.35% (inactive) | – | –
8 | CCCCCCCCNC(C)C(O)c1ccc(SC(C)C)cc1 (stereo not given) | -5.4% (inactive) | 1.4% | -0.1% (inactive) | 101% (active) | 45.2% (active) | 38.4% (active) | 102% (active) | 142% (active) | 103% (active) | 12% (inactive) | – | –
9 | COc1ccc2c(c1)c(CC(=O)OCC(=O)O)c(C)n2C(=O)c1ccc(Cl)cc1 | 1.8% (inactive) | 0.4% | 2.2% (inactive) | 4.9% (inactive) | -5.2% (inactive) | -2.5% (inactive) | 12.8% (inactive) | 33.3% (inactive) | 0.1% (inactive) | -4.54% (inactive) | – | –
10 | O=C1C(=O)c2ccccc2C(O)=C1C1CCC(c2ccc(Cl)cc2)CC1 (stereo not given) | 2.2% (inactive) | -1% | 1.1% (inactive) | 96.3% (active) | 69.9% (active) | 1.4% (inactive) | 97.1% (active) | 144% (active) | 99% (active) | 5.16% (inactive) | – | –
11 | NCCCC[C@H](N[C@@H](CCc1ccccc1)C(=O)O)C(=O)N1CCC[C@H]1C(=O)O | 0.4% (inactive) | 0.9% | -0.8% (inactive) | -3.9% (inactive) | -7.9% (inactive) | 0.3% (inactive) | -5.23% (inactive) | 9.9% (inactive) | -8% (inactive) | -2.78% (inactive) | – | –
12 | Cc1c(Cl)cccc1Nc1ccccc1C(=O)O | 1.9% (inactive) | 1.6% | 2.1% (inactive) | -14.5% (inactive) | -8.8% (inactive) | 3.6% (inactive) | 35.6% (inactive) | 68.1% (active) | 93.6% (active) | -12.8% (inactive) | – | –
13 | O=C(CCCN1CCN(c2ccccn2)CC1)c1ccc(F)cc1 | 0.1% (inactive) | -1% | 7.45% (inactive) | 31.5% (inactive) | -12.3% (inactive) | -0.3% (inactive) | 51% (active) | 11.4% (inactive) | 20.2% (inactive) | 1.29% (inactive) | – | –
14 | CN1CCC[C@@H]1CCO[C@](C)(c1ccccc1)c1ccc(Cl)cc1 | 7.8% (inactive) | 2.3% | 1.3% (inactive) | 25.3% (inactive) | 55% (active) | 10.3% (inactive) | 78.8% (active) | 113% (active) | 86.8% (active) | 12.4% (inactive) | – | –
15 | NC(=O)NC1NC(=O)NC1=O (stereo not given) | -0.1% (inactive) | 1.1% | -2.3% (inactive) | -10.1% (inactive) | 1.2% (inactive) | -1.2% (inactive) | 8% (inactive) | 0.3% (inactive) | -6.65% (inactive) | 4.15% (inactive) | – | –
16 | CCO/C([O-])=N/c1c[n+](N2CCOCC2)no1 | 0.8% (inactive) | 1.2% | 0.9% (inactive) | 22.3% (inactive) | 2.4% (inactive) | -0.5% (inactive) | 8.63% (inactive) | 43.4% (inactive) | -1.5% (inactive) | 16.2% (inactive) | – | –
17 | NC(=O)N/N=C/c1ccc([N+](=O)[O-])o1 | 7.6% (inactive) | 2% | -0.4% (inactive) | 45.2% (inactive) | -17% (inactive) | -2.5% (inactive) | 45.3% (inactive) | 68.8% (active) | -6.7% (inactive) | 5.85% (inactive) | – | –
18 | O=c1[nH]c(=O)n([C@H]2C[C@H](O)[C@@H](CO)O2)cc1F | 21% (inactive) | 21.6% | -1.2% (inactive) | 94.2% (active) | 87.8% (active) | 2.8% (inactive) | 102% (active) | 93.2% (active) | 69.5% (active) | -7.05% (inactive) | 13.4% (inactive) | 75%
19 | Cc1[nH]c(C)c(Cl)c(=O)c1Cl | 1.4% (inactive) | 0.4% | -1.1% (inactive) | 10.2% (inactive) | -15.3% (inactive) | 0.1% (inactive) | 6.55% (inactive) | 29% (inactive) | 11.2% (inactive) | -15% (inactive) | 132% (inactive) and 21.1% (inactive) and 5.5% (inactive) | 78.8% and 117% and 80.5%
20 | COc1ccc2cc3[n+](cc2c1OC)CCc1cc2c(cc1-3)OCO2 | 0.6% (inactive) | 0% | 1.05% (inactive) | 57.5% (active) | 57.3% (active) | 0.3% (inactive) | 84% (active) | 33.2% (inactive) | 62.7% (active) | 10.3% (inactive) | 31.4% (inactive) and 124% (inactive) and 72.9% (inactive) | 103% and 67.6% and 82.6%
21 | CC(=O)OCC(COC(C)=O)OC(C)=O | 0.2% (inactive) | 3.4% | 0.7% (inactive) | -25.5% (inactive) | -8.3% (inactive) | 0.1% (inactive) | -1.2% (inactive) | -5.5% (inactive) | -3.8% (inactive) | 1.31% (inactive) | 142% (inactive) and 56.1% (inactive) | 73.5% and 86.5%
22 | CCCCc1nc(Cl)c(CO)n1Cc1ccc(-c2ccccc2-c2nn[nH]n2)cc1 | 2.6% (inactive) | 2.1% | 0.1% (inactive) | -41.3% (inactive) | 11.8% (inactive) | 1.1% (inactive) | -10.5% (inactive) | 28.5% (inactive) | -22.4% (inactive) | -22.5% (inactive) | 128% (inactive) and 49.4% (inactive) | 84.8% and 98.4%
23 | CC(=O)Nc1c(I)cc(I)c(C(=O)O)c1I | -0.1% (inactive) | 1.9% | 0.6% (inactive) | -43.4% (inactive) | 34.2% (inactive) | 0.7% (inactive) | 4.5% (inactive) | -4.3% (inactive) | 0.1% (inactive) | -3.44% (inactive) | 151% (inactive) and 81.4% (inactive) | 82.9% and 215%
24 | COc1ccc(C(=O)c2ccccc2O)c(O)c1 | 1.1% (inactive) | 0.4% | -0.5% (inactive) | -1.1% (inactive) | 1.6% (inactive) | -1.5% (inactive) | -9.15% (inactive) | 1.6% (inactive) | -1.5% (inactive) | 11.7% (inactive) | 83.1% (inactive) and 102% (inactive) and 55.6% (inactive) | 96.9% and 79.4% and 89.9%
25 | C[C@@H]1C[C@H]2[C@@H]3C[C@H](F)C4=CC(=O)C=C[C@]4(C)[C@@]3(F)[C@@H](O)C[C@]2(C)[C@@]1(O)C(=O)CO | -0.8% (inactive) | 0.3% | 2.8% (inactive) | -29.3% (inactive) | -2.9% (inactive) | -2.9% (inactive) | 4.83% (inactive) | -11.5% (inactive) | -9.6% (inactive) | 8.65% (inactive) | 102% (inactive) | 99.8%
26 | CCCCC(CC)CN=C(N)NC(N)=NCCCCCCN=C(N)NC(N)=NCC(CC)CCCC (stereo not given) | -3.7% (inactive) | -1.8% | 22.3% (active) | 99.1% (active) | 108% (active) | 0% (inactive) | 99.6% (active) | 97% (active) | 102% (active) | -3.86% (inactive) | -0.04% (inactive) and -6.78% (inactive) | 41.3% and 33.2%
27 | Oc1ccc(Cl)cc1Cc1cc(Cl)ccc1O | 10.6% (inactive) | 5.8% | -0.9% (inactive) | 100% (active) | 109% (active) | 30.9% (active) | 102% (active) | -50.4% (active) | 105% (active) | -8.92% (inactive) | 11.8% (inactive) | 65.1%
